According to PubChem BioAssay (NCATS):
Records with an inconclusive call do not appear. Active and inactive are the calls of the source. The call rests on the fitted dose curve; in most records, active means well fitted curve in the direction sought with a large enough effect; inconclusive means small, poorly fitted or top-dose-only effect, or another doubt; inactive means no such curve, though single readings can be large; an effect the other way counts as inactive or inconclusive. Where a SMILES comes first, the peptide text is derived from it.

Tests used:
[1] = P-glycoprotein substrates identified in KB-3-1 adenocarcinoma cell line, qHTS therapeutic library screen (AID 1346986); further: nearly all actives have a fitted effect of over 60% in size
Outline: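 Viability read by CellTiter-Glo after 72 h compound exposure in dose-response of KB-3-1 and KB-8-5-11 (P-gp-high) cells. Hits needed AC50 < 10 uM, >50% maximum response and curve class -1.1 to -2.4. Cherry-picks retested ± tariquidar, including pcDNA/MDR-19 HEK-293 pair.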

[2] = P-glycoprotein substrates identified in KB-8-5-11 adenocarcinoma cell line, qHTS therapeutic library screen (AID 1346987); further: nearly all actives have a fitted effect of over 65% in size; on activity change, negative = cytotoxicity: series mostly up to about 44 µM; on the % scale 0 is the no-effect control and ±100 the full control effect
Outline: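 Compounds are pinned in dose-response onto KB-8-5-11 cells (500 cells/well, colchicine-free medium) and left 72 h at 37 degree C. CellTiter-Glo luminescence then yields AC50 values.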

[3] = tested on: Zika virus NS2B-NS3 protease (unlinked complex); test: Primary screen GU Rhodamine qHTS for Zika virus inhibitors: Unlinked NS2B-NS3 protease assay (AID 1347159); further: on the % scale 0 is the no-effect control and ±100 the full control effect; nearly all actives have a fitted effect of over 60% in size
Outline: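 Unlinked NS2B/NS3, 25 nM; Rhod110 peptide, 1.5 microM; compounds, up to 114 microM. Reaction run 15 min at RT in 10 mM Tris-HCl pH 8.0, 0.01% Tween 20; kinetic fluorescence change fitted with a 4-parameter Hill model.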

[4] = tested on: Zika virus NS2B-NS3 protease (linked construct); test: Primary screen NINDS Rhodamine qHTS for Zika virus inhibitors (AID 1347160); further: nearly all actives have a fitted effect of over 55% in size
Outline: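 Single-chain NS2B-NS3 protease, 25 nM, pH 8.0; compounds preincubated 15 min. Activity: Rhodamine110 release from 1.5 microM substrate over 15 min, room temperature, data fitted to 4-parameter Hill.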

C/C=C(\C)C(=O)OCC1OC(OC2OC(CO)C(O)C(O)C2O)C(O)C(O)C1O (stereo unspecified)
inactive: Potency [1] | Potency [2] | Potency [3] | Potency [4]

COC(=O)c1cc(OC)cc(OC)c1C(=O)c1c(OC)cc2c(c1O)C1CCC(O)C(C)(O2)O1 (stereo unspecified)
inactive: Potency [1] | Potency [2] | Potency [3] | Potency [4]

CC1(C)CCC2(C(=O)O)C(O)CC3(C)C(=CCC4C5(C)CCC(OC6OC(CO)C(O)C(O)C6OC6OC(CO)C(O)C(O)C6OC6OCC(O)(CO)C6O)C(C)(C)C5CCC43C)C2C1 (stereo unspecified)
inactive: outcome [1] inactive [at 9.29 µM] | outcome [2] inactive [at 9.29 µM] | Potency [3] | Potency [4]

C[C@@H](c1ccccc1)N(C(N)=NC#N)c1cccc2ncccc12
inactive: Potency [1] | Potency [2] | Potency [3] | Potency [4]

CC1(C)CC[C@]2(C(=O)O[C@@H]3O[C@H](CO[C@@H]4O[C@H](CO)[C@@H](O)[C@H](O)[C@H]4O)[C@@H](O)[C@H](O[C@@H]4O[C@H](CO)[C@@H](O)[C@H](O)[C@H]4O)[C@H]3O)CC[C@]3(C)C(=CCC4[C@@]5(C)CC[C@H](O[C@@H]6OC[C@@H](O)[C@H](O)[C@H]6O)[C@@](C)(C(=O)O)C5CC[C@]43C)[C@@H]2C1 (stereo partly specified)
inactive: outcome [1] inactive [at 9.29 µM] | activity change, negative = cytotoxicity [2] 2.51% [at 9.29 µM] | Potency [3] | Potency [4]

COCCN1CCC(C(=O)NO)(S(=O)(=O)c2ccc(Oc3ccc(OC(F)(F)F)cc3)cc2)CC1
inactive: Potency [1] | Potency [2] | Potency [3] | Potency [4]

COC(=O)[C@H](Cc1ccc([N+](=O)[O-])cc1)NC(=O)c1cccc2ccccc12
inactive: Potency [1] | Potency [2] | Potency [3] | Potency [4]

Cc1cc(C(=O)N2Cc3cnn(C)c3Nc3ccccc32)ccc1CNC(=O)N1CCN(Cc2cc(O)cc(O)c2)CC1
inactive: Potency [1] | Potency [2] | Potency [3] | Potency [4]

Cc1oc(S(=O)(=O)N2CCCCC2)cc1NC(=O)Nc1ccccc1
inactive: Potency [1] | Potency [2] | Potency [3] | Potency [4]

CCOc1ncc(S(=O)(=O)N2CCN(CC)CC2)cc1-c1nc2c(CC)n(CCOC)nc2c(=O)[nH]1
inactive: Potency [1] | Potency [2] | Potency [3] | Potency [4]

Cn1cc(Nc2cnccc2C(=O)O)c2cccnc21
inactive: Potency [1] | Potency [2] | Potency [3] | Potency [4]

CC(C)C1NC(=O)CNC(=O)C2CCCN2C(=O)C(Cc2c[nH]c3ccccc23)NC(=O)CNC(=O)C(Cc2ccc(O)cc2)NC(=O)CNC1=O (stereo unspecified) (cyclo(GVGYGWP); configuration not given here)
inactive: Potency [1] | Potency [2] | Potency [3] | Potency [4]

O=C(NCC(=O)N1CCCC1)Nc1ccc2ccccc2c1
inactive: Potency [1] | Potency [2] | Potency [3] | Potency [4]

CC(C)(O)C1OC1C1=CC(=O)C2(C)OC2C1O (stereo unspecified)
inactive: Potency [1] | Potency [2] | Potency [3] | Potency [4]

Cc1ccc(C)c(S(=O)(=O)n2cnc3ccccc32)c1
inactive: Potency [1] | Potency [2] | Potency [3] | Potency [4]

NC(Cc1c[nH]c2ccc(O)cc12)C(=O)O (stereo unspecified)
inactive: Potency [1] | Potency [2] | Potency [3] | Potency [4]

COC(=O)C[C@@H]1C(C(=O)O)=CO[C@@H](O[C@@H]2O[C@H](CO)[C@@H](O)[C@H](O)[C@H]2O)/C1=C\COC(=O)/C=C/c1ccc(O)c(OC)c1
inactive: Potency [1] | Potency [2] | Potency [3] | Potency [4]

C[C@@]12CC3(S(=O)(=O)O)OC(O1)[C@]1(COC(=O)c4ccccc4)[C@H]3C[C@]21O[C@@H]1O[C@H](CO)[C@@H](O)[C@H](O)[C@H]1O
inactive: Potency [1] | Potency [2] | Potency [3] | Potency [4]

COc1cccc(CN(C(=O)CC(C)(C)C)C2CC(C(=O)N3CCNCC3)N(Cc3ccc4c(c3)OCO4)C2)c1 (stereo unspecified)
inactive: Potency [1] | Potency [2] | Potency [3] | Potency [4]

COc1cc(CC2COC(c3ccc(OC4OC(CO)C(O)C(O)C4O)c(OC)c3)C2CO)ccc1O (stereo unspecified)
inactive: Potency [1] | Potency [2] | Potency [3] | Potency [4]

COC(=O)C1=COC(OC2OC(CO)C(O)C(O)C2O)C2C(C)CC(=O)C12O (stereo unspecified)
inactive: Potency [1] | Potency [2] | Potency [3] | Potency [4]

C=C[C@@]1(C)CCC2=C([C@H]1OC(C)=O)[C@H](OC(C)=O)CC1[C@](C)(C(=O)OC)CC[C@H](OC(C)=O)[C@]21C (stereo partly specified)
inactive: Potency [1] | Potency [2] | Potency [3] | Potency [4]

CC(=O)c1[nH]cc(CCC(=O)O)c1CC(=O)O
inactive: Potency [1] | Potency [2] | Potency [3] | Potency [4]

O=C(/C=C/c1ccc(O)cc1)OC[C@H]1O[C@@H](O/C(=C\c2ccccc2)C(=O)O)[C@H](O)[C@@H](O)[C@@H]1O
inactive: Potency [1] | Potency [2] | Potency [3] | Potency [4]
